Data from PubChem BioAssay AID431 (Sanford-Burnham Center for Chemical Genomics, 2006).
Out of some 63,000 compounds screened, about 1,100 (1.7%) were called active.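 Rule for the calls: active = compounds whose percent cytotoxicity in the single-dose primary screen, scaled between solvent and toxic-drug controls, exceeds 50; inactive = the rest.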 Only a selection was taken, and actives are over-represented in it overall. Entries with a potency or affinity are not part of this list.

assay: cytotoxicity in KRAS-transformed pancreatic duct cells, primary screen, cell-based, fluorescence, HTS (AID 431); settings: HPDE-C7K KRASV12 cells, Alamar Blue viability, 48 h; at 10 µM; active compounds read high;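 note: 0% = DMSO solvent wells and 100% = doxorubicin-treated wells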

SMILES | cytotoxicity
CCOc1nc(-c2ccccc2)ccc1-c1noc(-c2ccc(OC)c(OC)c2)n1 | 20.5% (inactive)
O=c1c2ccccc2c(/C=N/c2ncn[nH]2)c(O)n1Cc1ccccc1 | 17.3% (inactive)
CCOC(=O)C1CCCN(C(=O)c2ccc3c(c2)NC(=O)C(N2CCOCC2)S3)C1 (stereo not given) | -2.6% (inactive)
Cc1ccc(S(=O)(=O)C(C#N)c2nc3ccccc3nc2N2CCC(C)CC2)cc1 (stereo not given) | 30.1% (inactive)
CC(C)(C)NC(=O)c1ccc2nccnc2c1 | 12.3% (inactive)
CCNc1ccc2c(Cl)cc(=O)oc2c1 | 6.3% (inactive)
Cc1nnc(SCCn2c(N3CCN(C)CC3)nc3c2c(=O)n(C)c(=O)n3C)s1 | 3.6% (inactive)
COc1ccc(OC(=O)c2cc3ccccc3o2)cc1 | 12.8% (inactive)
CCN1CCN(c2ncc3c(n2)CC(c2ccc(OC)c(OC)c2)CC3=O)CC1 (stereo not given) | 14.6% (inactive)
Clc1ccc(OCc2nc(-c3ccccn3)no2)c(Br)c1 | 13.1% (inactive)
CC(=O)c1ccc(C(=O)Nc2ccc(N3CCOCC3)cc2)cc1 | -18.3% (inactive)
Cc1cc(C(=O)CN2C(=O)NC(c3ccccc3)(c3ccccc3)C2=O)c(C)n1Cc1ccco1 | 3.5% (inactive)
COC(=O)c1[nH]c2c(c1C)C(=O)CC(c1cc(OC)ccc1OC)C2 (stereo not given) | 18.9% (inactive)
CCOc1ccc(OCC)c(NC(=O)CSc2nc3ccccc3c(=O)n2C)c1 | 16.7% (inactive)
O=C(NCCCN1CCCCCC1)c1ccc(CS(=O)(=O)Cc2ccccc2F)o1 | -3% (inactive)
CC1Cc2cc(-c3csc(NC(=O)Cc4cccs4)n3)ccc2N1S(C)(=O)=O (stereo not given) | 61.4% (active)
CCOC(=O)CC(=O)CSC1=C(C#N)C(c2ccccc2OC)CC(=O)N1 (stereo not given) | 70.2% (active)
N#Cc1nc(COc2ccc(F)cc2)oc1NCCN1CCOCC1 | -2.9% (inactive)
c1ccc(-c2nc(N3CCCCCC3)nc(-n3ccnc3)n2)cc1 | -10.1% (inactive)
COC(=O)c1ccc(CSc2nnc(Nc3ccccc3OC)s2)o1 | 44.9% (inactive)
N#C/C(=C(/O)CN1CCOCC1)c1nc2ccccc2s1 | 3% (inactive)
C=CCOC(=O)C1=C(C)NC(SCC(=O)Nc2ccc(C)c(Cl)c2)=C(C#N)C1c1ccco1 (stereo not given) | -1.3% (inactive)
O=C(COC(=O)C(O)c1ccccc1)c1ccc2c(c1)OCCO2 (stereo not given) | -14.7% (inactive)
COc1ccc(-c2onc3ccc(Cl)cc23)cc1OC | 4.4% (inactive)

SMILES | cytotoxicity
CCOC(=O)N1CCC(NC(=O)C2CCC(CNS(=O)(=O)c3ccc(OC)cc3)CC2)CC1 (stereo not given) | 0.5% (inactive)
O=C(Nc1ccc(Cl)cn1)c1cc2ccccc2o1 | -4.1% (inactive)
Cc1cc(C)n(-c2nnc(C)n2/N=C/c2ccccc2OCc2ccccc2Cl)n1 | 43.9% (inactive)
CC(C)Oc1ccccc1C1CC(=O)Nc2cc3c(cc21)OCCO3 (stereo not given) | 45.7% (inactive)
Cc1cccc(S(=O)(=O)c2c(N)n(/N=C/c3cccnc3)c3nc4ccccc4nc23)c1 | 23.4% (inactive)
Cc1cc(C(=O)N2CCN(c3cccc(Cl)c3)CC2)c(C)o1 | 62.7% (active)
CCOC(=O)c1cccc(NC(=O)CN(C)S(=O)(=O)c2cnc[nH]2)c1 | -9.7% (inactive)
CN(Cc1ccco1)C(=O)Cn1c(=O)oc2cc(S(=O)(=O)NCc3ccccc3)ccc21 | 13.3% (inactive)
Cc1sc2nc(CN3CCOCC3)nc(N3CCC(C(N)=O)CC3)c2c1C | 2.3% (inactive)
O=C(NC1CCCC1)C(c1cccs1)N(C(=O)c1ccno1)c1ccccc1 (stereo not given) | 2.6% (inactive)
O=C(NCCCN1CCN(c2ccccc2F)CC1)C1CCC(=O)N1C1CCCC1 (stereo not given) | -6.6% (inactive)
COc1ccc(OC)c(Nc2nc(N)nc(-c3cc4ccccc4o3)n2)c1 | 1.5% (inactive)
O=c1c(-c2ccccc2)coc2c(CN3CCCC3)c(O)ccc12 | -6.5% (inactive)
COC(=O)c1[nH]c2c(c1C)C(=O)CC(c1cccs1)C2 (stereo not given) | 75.6% (active)
COCCSc1ccccc1C(=O)NCCCn1ccnc1 | -28.4% (inactive)
CCOc1ccccc1N1CCN(c2nc3ccccc3nc2C(C#N)C(=O)OC)CC1 (stereo not given) | 50.6% (active)
CC(C)(C)c1cc(C(=S)N2CCN(CCO)CC2)cc(C(C)(C)C)c1O | -13.9% (inactive)
CCOC(=O)c1[nH]c2c(c1C)C(=O)CC(c1ccc(OC)c(OC)c1)C2 (stereo not given) | -13.1% (inactive)
N#CC1=C(N)C(C#N)(C#N)C2(C(=O)Nc3ccccc32)C2CCCC=C12 (stereo not given) | -18.9% (inactive)
COC(=O)c1sc(NC(=O)c2ccco2)nc1C | -3.1% (inactive)
Cc1ccc(NC(=O)CSC2=C(C#N)C(c3ccco3)C3=C(CC(C)(C)CC3=O)N2)cc1 (stereo not given) | 54.3% (active)
COc1ccc(-c2n[nH]c(C)c2-c2ccc(Cl)cc2)c(O)c1OC | -14.6% (inactive)
COc1ccc(CCNc2oc(COc3ccccc3F)nc2C#N)cc1 | 23.7% (inactive)
O=C(Cn1cc2c(n1)CCCC2)Nc1ccccc1Cl | -7.1% (inactive)

SMILES | cytotoxicity
CCCc1[nH]nc2c1C(c1ccncc1)C(C#N)=C(N)O2 (stereo not given) | -1.2% (inactive)
COc1ccc(C(=O)c2coc3ccc(O)c(CN4CCCCC4)c23)cc1 | 16.8% (inactive)
COc1ccc(CCNc2c(C)c(C)nc3ncnn23)cc1 | 33.4% (inactive)
CC(=O)NC1CSCC1OC(C)=O (stereo not given) | -14.9% (inactive)
OC(CNCc1ccco1)Cn1c2ccccc2c2ccccc21 (stereo not given) | 40.9% (inactive)
C=CCn1c(SCC(=O)Nc2ccc(N(C)C)cc2)nnc1-c1cccc(C)c1 | 33% (inactive)
COCCn1c(N)c(C(=O)NCC2CCCO2)c2nc3ccccc3nc21 (stereo not given) | 15.6% (inactive)
c1ccc(CNc2c3c(nc4ncnn24)CCCC3)nc1 | -2.6% (inactive)
O=C(O)CCC(=O)c1ccc2c(c1)OCCO2 | 1.9% (inactive)
Cc1ccc2nc(-c3ccc(NC(=O)c4ccco4)cc3)[nH]c2c1 | 14.5% (inactive)
CCc1nc(Nc2ccc(N3CCN(C(C)=O)CC3)cc2)c2oc3ccccc3c2n1 | 52.7% (active)
CCc1nnc(NC(=O)CSc2nc3c(cc2C#N)CCC3)s1 | 33.4% (inactive)
CCOC(=O)C1CCN(S(=O)(=O)c2ccc3c(c2)CCCN3C(C)=O)CC1 | -5.4% (inactive)
CCOc1ccc(Cn2c(=O)oc3ccc(C)cc32)cc1OC | -2.4% (inactive)
CCCn1c(SCCN2C(=O)c3ccccc3C2=O)n[nH]c1=O | 2.1% (inactive)
COc1ccccc1C(=O)Oc1cc(N)n(S(=O)(=O)c2ccc(C)cc2)n1 | -5.5% (inactive)
CC1CCc2cc(F)ccc2N1C(=O)CCC(=O)O (stereo not given) | -12.5% (inactive)
Cn1c(CNC(=O)Cc2ccc3c(c2)OCO3)nnc1SCc1ccccc1 | -39.1% (inactive)
CNc1nc(C)c(C(=O)OCc2ccccc2)s1 | -0.8% (inactive)
NC(=O)c1ccccc1NC(=O)CCc1ccccc1 | 3.2% (inactive)
CSc1nc(N)nc(SCC(=O)c2ccc(C)cc2)c1C#N | -1% (inactive)
CCCC(C(=O)NCc1ccc(OC)cc1)N(Cc1ccco1)C(=O)c1snc(C(N)=O)c1N (stereo not given) | -4% (inactive)
CCc1nc(SCC(=O)c2ccc(C)c(C)c2)n[nH]1 | -2.5% (inactive)
COc1cccc(CN2CCNC(=O)C2CC(=O)O)c1OC (stereo not given) | -4.6% (inactive)

SMILES | cytotoxicity
O=C(Nc1ccccc1C(=O)N1CCOCC1)c1ccco1 | 3.4% (inactive)
CCC(c1nnnn1C1CCCCC1)N(Cc1ccco1)Cc1cc2ccc(OC)cc2[nH]c1=O (stereo not given) | 64.5% (active)
Cc1c(NC(=O)Nc2cccc(Cl)c2)c(=O)n(-c2ccccc2)n1C | -10.4% (inactive)
CCOc1ccc(C(=O)N2CCN=C2SC)cc1OCC | -3.5% (inactive)
O=C(COc1ccccc1)N1CCN(c2ncnc3c2cnn3-c2ccccc2)CC1 | 5.3% (inactive)
Cc1ccc(C)c(S(=O)(=O)C(C#N)c2nc3ccccc3nc2N2CC(C)OC(C)C2)c1 (stereo not given) | 59.3% (active)
COc1ccc(NCc2ccc(OC)c(OC)c2)cc1 | -7.9% (inactive)
Cc1cc(C)cc(NS(=O)(=O)c2ccc3[nH]cc(C(=O)NCc4ccco4)c(=O)c3c2)c1 | 42.5% (inactive)
O=C(Nc1ccc2c(c1)nc1n2CCN(C2CCCCC2)C1)c1ccco1 | -30.2% (inactive)
c1cncc(C(c2nnnn2C2CCCC2)N2CCCC2)c1 (stereo not given) | 6% (inactive)
Cc1ccc(C2C=C(c3ccccc3OC(F)F)Nc3ncnn32)cc1 (stereo not given) | -1.8% (inactive)
O=C(COC(=O)c1cc(S(=O)(=O)N2CCOCC2)ccc1O)NCC1CCCO1 (stereo not given) | 55.2% (active)
COc1ccc(C(=O)OCCN2C(=O)c3ccccc3C2=O)cc1 | 1.1% (inactive)
Cc1cccc2cc3c(N)c(C(=O)N4CCOCC4)sc3nc12 | 68.7% (active)
CCSc1ncnc2c(C#N)c3n(c12)CCCCC3 | -17% (inactive)
O=C(Nc1nccs1)c1ccc(COc2ccccc2Br)o1 | 51% (active)
FC(F)(F)c1cc(-c2ccccc2)nc(N2CCCCC2)n1 | -12.8% (inactive)
COc1ccc(OC)c(NC(=O)CNC(=O)Cn2cnc3ccccc3c2=O)c1 | 2.3% (inactive)
CCOC(=O)CSC(CC)C(=O)Nc1nnc(C(C)C)s1 (stereo not given) | 1.3% (inactive)
COc1ccc(S(=O)(=O)NC2CC3CCC2C3)cc1Cl (stereo not given) | 5% (inactive)
Cc1cc(C)nc(SCC(=O)c2ccc(O)cc2O)n1 | -9.3% (inactive)
Cn1c(C(=O)N2CCN(c3ncccn3)CC2)cc2c(=O)n(C)c3ccccc3c21 | 17.4% (inactive)
COc1ccccc1NS(=O)(=O)c1ccc(NC(C)=O)cc1 | 1.6% (inactive)
